ChEMBL document CHEMBL3988442, “University of Dundee, Small-Polar-MMV Screening Library” (2021)
Values joined by “and” are separate entries in the source; they are usually repeats but may differ in a detail not shown here. Equal values may be shown once. For some of these results: Measured potencies and affinities stand elsewhere.

Experiments:
Parameters in all cases: scale not given: direction of the effect not stated beside the values
[1] = molecular target: Protein translocase subunit SecA (Escherichia coli (strain K12)) (UniProt P10408); test: Assay to Identify E. coli SecA ATPase Inhibitors; assay type: functional; settings: 30 µM
Chain of Protein translocase subunit SecA (Escherichia coli (strain K12)) (P10408 whole entry): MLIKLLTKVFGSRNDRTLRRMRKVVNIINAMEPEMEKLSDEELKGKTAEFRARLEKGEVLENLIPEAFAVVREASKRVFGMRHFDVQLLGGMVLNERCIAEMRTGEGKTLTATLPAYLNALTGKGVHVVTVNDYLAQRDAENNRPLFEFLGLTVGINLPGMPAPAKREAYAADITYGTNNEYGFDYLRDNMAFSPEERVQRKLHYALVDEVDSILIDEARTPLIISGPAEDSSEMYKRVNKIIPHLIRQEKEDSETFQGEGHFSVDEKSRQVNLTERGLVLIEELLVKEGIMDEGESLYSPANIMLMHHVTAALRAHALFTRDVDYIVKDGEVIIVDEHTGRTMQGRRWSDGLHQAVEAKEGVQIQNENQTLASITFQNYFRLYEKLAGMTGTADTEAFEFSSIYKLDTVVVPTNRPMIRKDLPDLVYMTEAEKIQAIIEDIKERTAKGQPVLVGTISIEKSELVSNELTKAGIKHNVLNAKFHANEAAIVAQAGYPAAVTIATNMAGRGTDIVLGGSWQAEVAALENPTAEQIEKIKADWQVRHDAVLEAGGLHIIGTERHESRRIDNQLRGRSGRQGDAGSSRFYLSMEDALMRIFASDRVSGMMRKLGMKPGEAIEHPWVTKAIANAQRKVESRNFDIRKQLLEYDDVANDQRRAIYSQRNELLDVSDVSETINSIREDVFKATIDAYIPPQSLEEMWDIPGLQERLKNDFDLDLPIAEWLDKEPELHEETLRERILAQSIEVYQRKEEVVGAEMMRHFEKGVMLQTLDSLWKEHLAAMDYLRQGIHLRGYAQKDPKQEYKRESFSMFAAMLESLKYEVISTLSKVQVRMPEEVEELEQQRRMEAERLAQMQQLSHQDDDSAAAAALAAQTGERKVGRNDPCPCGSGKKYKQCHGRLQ

[2] = molecular target: T1, Ubiquitin-activating enzyme e1, putative (Leishmania donovani (strain BPK282A1)) (UniProt E9BSI1); test: Leishmania donovani Ubiquitin Activating Enzyme (LdE1); assay type: functional; settings: 30 µM
T1 sequence (whole entry): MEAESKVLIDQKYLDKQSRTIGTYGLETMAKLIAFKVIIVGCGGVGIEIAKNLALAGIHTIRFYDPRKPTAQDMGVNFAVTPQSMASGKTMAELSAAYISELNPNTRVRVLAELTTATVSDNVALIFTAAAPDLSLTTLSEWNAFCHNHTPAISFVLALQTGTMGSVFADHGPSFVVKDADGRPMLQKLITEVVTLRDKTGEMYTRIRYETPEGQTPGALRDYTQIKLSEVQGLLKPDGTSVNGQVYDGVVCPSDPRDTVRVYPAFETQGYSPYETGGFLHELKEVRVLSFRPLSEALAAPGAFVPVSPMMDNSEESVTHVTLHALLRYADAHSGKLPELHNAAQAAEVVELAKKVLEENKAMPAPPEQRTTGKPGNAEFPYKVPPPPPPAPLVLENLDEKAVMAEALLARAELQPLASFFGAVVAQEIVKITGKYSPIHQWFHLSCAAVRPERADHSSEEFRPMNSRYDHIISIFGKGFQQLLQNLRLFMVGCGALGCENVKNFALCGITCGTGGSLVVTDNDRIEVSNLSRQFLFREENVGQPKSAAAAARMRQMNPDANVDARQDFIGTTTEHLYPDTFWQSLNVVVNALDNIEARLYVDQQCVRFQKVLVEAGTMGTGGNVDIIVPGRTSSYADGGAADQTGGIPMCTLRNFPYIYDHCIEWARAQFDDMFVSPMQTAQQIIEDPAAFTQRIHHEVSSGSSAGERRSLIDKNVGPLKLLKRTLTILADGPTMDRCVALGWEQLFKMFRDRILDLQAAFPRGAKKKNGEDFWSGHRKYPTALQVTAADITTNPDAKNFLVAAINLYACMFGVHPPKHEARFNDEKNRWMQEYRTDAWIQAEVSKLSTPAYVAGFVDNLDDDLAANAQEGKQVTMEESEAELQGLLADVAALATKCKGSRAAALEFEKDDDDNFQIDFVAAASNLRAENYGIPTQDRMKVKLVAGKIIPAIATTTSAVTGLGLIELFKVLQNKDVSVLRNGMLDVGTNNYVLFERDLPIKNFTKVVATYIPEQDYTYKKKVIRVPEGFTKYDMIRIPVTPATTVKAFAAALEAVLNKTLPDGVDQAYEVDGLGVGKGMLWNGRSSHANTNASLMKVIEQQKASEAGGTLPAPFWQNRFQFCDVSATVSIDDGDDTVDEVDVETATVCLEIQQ

[3] = molecular target: Sialic acid-binding Ig-like lectin 9 (Homo sapiens) (UniProt Q9Y336); test: Hs-Siglec9 ALPHAscreen SOP 20170721; settings: 10 µM
Chain of Sialic acid-binding Ig-like lectin 9 (Homo sapiens) (Q9Y336 whole entry): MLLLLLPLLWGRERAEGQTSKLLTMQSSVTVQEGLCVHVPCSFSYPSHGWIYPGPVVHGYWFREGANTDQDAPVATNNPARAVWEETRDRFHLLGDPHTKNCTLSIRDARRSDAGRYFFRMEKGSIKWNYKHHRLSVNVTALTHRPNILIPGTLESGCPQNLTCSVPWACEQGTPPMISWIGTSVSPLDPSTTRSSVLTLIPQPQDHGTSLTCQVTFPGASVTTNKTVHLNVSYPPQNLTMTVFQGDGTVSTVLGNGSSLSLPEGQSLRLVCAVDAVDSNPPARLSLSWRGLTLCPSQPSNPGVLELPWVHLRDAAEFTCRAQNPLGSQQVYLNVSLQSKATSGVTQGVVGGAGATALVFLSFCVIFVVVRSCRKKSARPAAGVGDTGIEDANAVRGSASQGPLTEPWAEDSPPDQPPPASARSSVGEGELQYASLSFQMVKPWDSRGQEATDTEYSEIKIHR

Trypanosoma cruzi = test: Trypanosoma cruzi phosphomannomutase and mannose-1-phosphate guanylyltransferase assay; assay type: functional; settings: 10 µM
[4] = molecular target: T2, Arginase-2, mitochondrial (Homo sapiens) (UniProt P78540); test: in vitro enzyme assay to detect the production of urea directly proportional to the activity of Arginase II; assay type: functional; note: in the data most compounds retested in dose-response had high values
T2 sequence (whole entry): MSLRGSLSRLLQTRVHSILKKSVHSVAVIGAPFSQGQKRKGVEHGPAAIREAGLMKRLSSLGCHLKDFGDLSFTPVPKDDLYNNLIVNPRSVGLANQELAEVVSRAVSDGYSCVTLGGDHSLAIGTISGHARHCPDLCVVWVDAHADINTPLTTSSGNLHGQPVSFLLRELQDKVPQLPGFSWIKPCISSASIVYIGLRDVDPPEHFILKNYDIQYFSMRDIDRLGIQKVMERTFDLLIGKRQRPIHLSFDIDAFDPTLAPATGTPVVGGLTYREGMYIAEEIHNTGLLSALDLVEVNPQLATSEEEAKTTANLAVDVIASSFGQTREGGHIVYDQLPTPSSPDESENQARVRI

[5] = molecular target: T3, Proteasome subunit beta (Trypanosoma cruzi) (UniProt O96673); test: Trypanosoma cruzi proteasome chymotrypsin-like activity (TcProtChymo) assay.; note: in the data most compounds retested in dose-response had high values; assay type: functional; settings: 9.37 µM
T3 sequence (whole entry): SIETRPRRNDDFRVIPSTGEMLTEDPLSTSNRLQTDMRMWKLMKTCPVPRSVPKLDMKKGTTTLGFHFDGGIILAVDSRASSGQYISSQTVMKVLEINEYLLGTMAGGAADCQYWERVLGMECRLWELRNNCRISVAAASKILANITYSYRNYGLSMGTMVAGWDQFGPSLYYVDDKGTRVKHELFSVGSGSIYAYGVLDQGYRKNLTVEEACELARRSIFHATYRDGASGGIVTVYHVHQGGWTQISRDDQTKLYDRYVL

N/A = test: Trypanosoma cruzi proteasome luciferase counter-screen; assay type: functional; settings: 9.37 µM
Homo sapiens = species on record: Homo sapiens; test: To identify inhibition of the IFN signalling (Jak-Stat) pathway via expression of an eGFP reporter gene under the control of an IFN-stimulated response element (ISRE) containing MxA promoter.; assay type: functional; settings: 30 µM
[6] = molecular target: T4, Tyrosyl-tRNA synthetase, putative (Trypanosoma cruzi (strain CL Brener)) (UniProt Q4DSP6); test: Trypanosoma cruzi tyrosyl tRNA synthetase (TcYRS) _High Tyrosine SOP; assay type: functional; settings: 30 µM; note: in the data most compounds retested in dose-response had high values
T4 sequence (whole entry): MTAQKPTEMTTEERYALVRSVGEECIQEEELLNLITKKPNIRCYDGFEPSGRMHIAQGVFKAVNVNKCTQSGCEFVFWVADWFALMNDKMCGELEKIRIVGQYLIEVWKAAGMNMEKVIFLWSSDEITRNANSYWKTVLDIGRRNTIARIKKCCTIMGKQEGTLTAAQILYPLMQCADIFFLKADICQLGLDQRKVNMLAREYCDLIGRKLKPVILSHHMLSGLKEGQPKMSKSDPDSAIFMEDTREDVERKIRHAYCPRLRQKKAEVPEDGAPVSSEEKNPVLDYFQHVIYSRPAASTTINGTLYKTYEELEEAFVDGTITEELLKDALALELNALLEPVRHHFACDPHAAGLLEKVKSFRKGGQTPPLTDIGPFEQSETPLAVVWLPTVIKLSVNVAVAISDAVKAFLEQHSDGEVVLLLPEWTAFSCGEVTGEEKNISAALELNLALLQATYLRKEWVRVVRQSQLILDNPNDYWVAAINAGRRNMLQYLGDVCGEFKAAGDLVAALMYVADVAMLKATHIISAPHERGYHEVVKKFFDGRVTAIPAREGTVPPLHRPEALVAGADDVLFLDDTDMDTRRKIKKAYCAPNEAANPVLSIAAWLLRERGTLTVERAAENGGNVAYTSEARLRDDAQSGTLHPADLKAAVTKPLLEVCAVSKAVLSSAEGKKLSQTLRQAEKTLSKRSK

[7] = molecular target: T4, Tyrosyl-tRNA synthetase, putative (Trypanosoma cruzi (strain CL Brener)); test: Trypanosoma cruzi tyrosyl tRNA synthetase (TcYRS) SOP; assay type: functional; settings: 30 µM
[8] = molecular target: Chromo domain-containing protein 1 (Saccharomyces cerevisiae (strain ATCC 204508 / S288c) (Baker's yeast)) (UniProt P32657); test: ScCHD-1 Enzyme Inhibition Assay; assay type: functional; settings: 30 µM; note: in the data most compounds retested in dose-response had high values
Chain of Chromo domain-containing protein 1 (Saccharomyces cerevisiae (strain ATCC 204508 / S288c) (Baker's yeast)) (P32657 whole entry, the tested form may be a part): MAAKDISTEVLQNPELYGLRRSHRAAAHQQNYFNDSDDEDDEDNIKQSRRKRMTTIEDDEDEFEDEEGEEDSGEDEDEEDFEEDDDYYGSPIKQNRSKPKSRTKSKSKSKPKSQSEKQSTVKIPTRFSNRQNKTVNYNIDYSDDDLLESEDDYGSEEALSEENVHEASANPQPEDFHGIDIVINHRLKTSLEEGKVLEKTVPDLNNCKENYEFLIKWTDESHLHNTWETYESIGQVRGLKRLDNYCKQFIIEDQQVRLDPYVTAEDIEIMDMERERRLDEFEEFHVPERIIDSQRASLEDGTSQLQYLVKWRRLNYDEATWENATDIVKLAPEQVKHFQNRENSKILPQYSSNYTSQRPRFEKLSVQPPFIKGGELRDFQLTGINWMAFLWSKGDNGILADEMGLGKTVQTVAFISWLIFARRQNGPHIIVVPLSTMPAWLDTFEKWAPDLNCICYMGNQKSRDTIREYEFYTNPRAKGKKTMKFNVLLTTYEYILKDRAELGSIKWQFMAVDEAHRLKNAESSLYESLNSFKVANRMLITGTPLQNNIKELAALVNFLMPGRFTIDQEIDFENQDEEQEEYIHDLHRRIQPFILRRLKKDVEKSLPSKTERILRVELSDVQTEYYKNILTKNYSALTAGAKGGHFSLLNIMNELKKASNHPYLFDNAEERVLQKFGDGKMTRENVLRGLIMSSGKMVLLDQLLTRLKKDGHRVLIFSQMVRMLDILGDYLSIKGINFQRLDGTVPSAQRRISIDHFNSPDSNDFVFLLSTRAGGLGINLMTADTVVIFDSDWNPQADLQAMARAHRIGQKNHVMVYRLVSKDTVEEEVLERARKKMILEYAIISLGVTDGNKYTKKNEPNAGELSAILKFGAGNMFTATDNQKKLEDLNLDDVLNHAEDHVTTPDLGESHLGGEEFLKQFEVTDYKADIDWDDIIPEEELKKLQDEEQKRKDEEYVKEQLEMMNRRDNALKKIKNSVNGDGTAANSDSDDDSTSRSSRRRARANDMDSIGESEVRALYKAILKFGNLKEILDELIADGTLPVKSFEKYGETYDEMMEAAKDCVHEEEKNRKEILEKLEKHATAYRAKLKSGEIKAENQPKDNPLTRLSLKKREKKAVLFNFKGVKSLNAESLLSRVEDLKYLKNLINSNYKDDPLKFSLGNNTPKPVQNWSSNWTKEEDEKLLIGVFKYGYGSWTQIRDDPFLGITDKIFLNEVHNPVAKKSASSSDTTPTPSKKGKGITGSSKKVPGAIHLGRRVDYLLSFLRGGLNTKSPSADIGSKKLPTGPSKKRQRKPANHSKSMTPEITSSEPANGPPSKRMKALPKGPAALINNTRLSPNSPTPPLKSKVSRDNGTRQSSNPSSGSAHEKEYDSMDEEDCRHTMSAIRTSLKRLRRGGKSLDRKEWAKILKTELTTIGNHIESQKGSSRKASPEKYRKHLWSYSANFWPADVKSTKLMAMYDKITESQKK

[9] = molecular target: AMP-activated protein kinase, AMPK (Homo sapiens) (UniProt P54646+O43741+P54619+Q9UGJ0+Q9Y478+Q13131+Q9UGI9); test: AMP-dependent Kinase enzyme assay. An in vitro enzyme assay that detects ADP turnover that is directly proportional to AMPK activity. This uses naive AMPK that is activated during the assay with MK-8722; assay type: functional; settings: 30 µM

SMILES | Percent Effect [1] [%] | Percent Effect [2] [%] | Percent Effect [3] [%] | Percent Effect (Trypanosoma cruzi) [%] | Percent Effect ([4]; 33.3 µM) [%] | Percent Effect [5] | Percent Effect (N/A) | Percent Effect (Homo sapiens) [%] | Percent Effect [6] [%] | Percent Effect [7] [%] | Percent Effect [8] [%] | Percent Effect ([4]; 30 µM) [%] | Percent Effect [9] [%]
COc1cccc(-c2nc(CNCCn3cccn3)cs2)c1 | -0.562 | -2.56 | -1.83 | -5.54 | 2.46 | 59.5% and 60.9% and 43.9% | 31.8% and 30.9% | 37.8 | 4.31 | 6.02 | 1.48 |  | 
COc1ccc2c(c1)OCC(CNC(=O)c1ccc(=O)n(C)c1)C2 (stereo not given) | -9.07 | -2.7 | 20.7 | 5.72 | 17.8 | 12.5% |  | 9.66 | 4.79 | 9.76 | 0.784 | -5.95 | 
Cc1ccc(C)c(C(C(=O)O)N2CCCN(Cc3ccccn3)CC2)c1 (stereo not given) | -6.39 | 5.41 | 1.19 | -2.23 | 4.54 | 16.3% |  | 23.2 | 6.92 | 14.6 | -4.84 | 0.54 | 
COCc1noc(-c2ccc(N3CCCCC3CO)nc2)n1 (stereo not given) | -2.04 | -5.41 | 7.35 | -0.485 | 6.64 | 62% and 48.5% and 57.3% | 26.9% | 2.19 | 0.532 | 0 | -0.226 |  | 
Cc1noc(C)c1C(=O)NCc1ccnc(OCC(F)(F)F)c1 | -3.23 | 26.3 | 0.107 | 7.52 | 0 | 11.2% |  | 10.2 | 7.35 | 9.76 | -11 |  | -1.27
